Screening data as filed in PubChem.
Most compounds without a hit are left out; they make up all but 14% or so of the library.
HADH2 inh: qHTS Assay for Inhibitors of HADH2 (Hydroxyacyl-Coenzyme A Dehydrogenase, Type II). 73,000 tested, 3.4% active. AID 886, 2007. Potency, µM (series often up to 57.1 µM), for the others: top-dose activity change, negative = inhibition, usual class: inhibitors. recombinant HADH2, NADH fluorescence, beta-hydroxybutyryl-CoA; note: potency is the fitted concentration of half-maximal effect; % is set by controls: 0 for no effect and ±100 for the full control effect; nearly all actives have a fitted effect of over 60% in size
Target sequence (Q99714 whole entry, looked up, one chain of several): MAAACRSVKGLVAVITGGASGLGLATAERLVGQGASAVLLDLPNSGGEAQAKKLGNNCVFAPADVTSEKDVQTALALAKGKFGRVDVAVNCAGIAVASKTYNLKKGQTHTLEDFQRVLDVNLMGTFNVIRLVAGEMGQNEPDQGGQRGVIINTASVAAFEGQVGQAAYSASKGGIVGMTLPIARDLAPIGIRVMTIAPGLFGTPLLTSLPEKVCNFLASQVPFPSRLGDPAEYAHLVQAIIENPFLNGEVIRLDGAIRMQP
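NADH fluorescence (ex 360/em 450 nm) read every 30 s for 4 min; activity taken as last-minus-first time point difference. Enzyme 20 nM, NAD+ 1 mM, beta-hydroxybutyryl-CoA 90 uM, pH 9.0 Tris buffer.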
HSD17B inh: qHTS Assay for Inhibitors of HSD17B4, hydroxysteroid (17-beta) dehydrogenase 4. 3-hydroxyacyl-CoA dehydrogenase type-2 (Homo sapiens), Q99714. recombinant HSD17B10, NADH fluorescence kinetic. Potency, µM (top dose mostly 57.1 µM), without a hit: at the top dose activity change, negative = inhibition, actives largely listed as inhibitors. 75,000 tested, 7.6% active. AID 893, 2007;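 note: the protocol describes HADH2 (HSD17B10) and not the HSD17B4 of the title; potency is the fitted concentration of half-maximal effect; % is set by controls: 0 for no effect and ±100 for the full control effect; nearly all actives have a fitted effect of over 70% in size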
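His-tagged E. coli-expressed HADH2 at 20 nM in 100 mM Tris-HCl pH 9.0 with 0.01 % Tween-20, preincubated 15 min with compound at room temperature. Reaction with 1 mM NAD+ and 90 uM beta-hydroxybutyryl coenzyme A; NADH fluorescence (360/450 nm) read kinetically over 4 min, last minus first point.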
CRE Fsk mod: Cell signaling CRE-BLA (Fsk stim); CHO CRE-bla reporter (cAMP response element driving beta-lactamase), forskolin EC10, beta-lactamase ratio; 71,000 tested, 2.5% active; Potency, µM (series often up to 38.2 µM), for inactives: top-dose activity change, negative = inhibition, usual class: activators; AID 662, 2007; active = well fitted activation curve with a large enough effect in the signal ratio, with a control signal flat, not every such curve was filed as active; inconclusive = small, poorly fitted or top-dose-only effect, or effect the other way, or a change in a side signal; the % refers to the signal ratio; note: potency is the fitted concentration of half-maximal effect; % of control where 0% means no effect
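CHO CRE-bla cells, overnight plating in Opti-MEM with 0.5% dialyzed FBS; cpd titration + EC10 NKH 477, 3 h 37 °C; CCF4 2 h RT; ex 405/em 460 vs 530 ratio → %Activity, AC50.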
A350 fluor: qHTS Assay for Spectroscopic Profiling in A350 Spectral Region; Compound autofluorescence, 340/450 nm, Alexa 350 dye-equivalents; active compounds read high; max dye-equivalent concentration, M; 59,000 tested, 11% active; AID 590, 2007; in the data active = max dye-equivalent concentration above about 10 nM; inconclusive = mostly about 1.1 nM to 9.6 nM
AID923: qHTS Assay for Allosteric/Competitive Inhibitors of Caspase-1: Spectroscopic Profiling in AFC Spectral Region; AID 923, 2007; compound fluorescence, AFC spectral region (405/520 nm); Potency, µM (doses to about 57.5 µM), for the others: at the highest dose fluorescence increase, usual class: activators; 75,000 tested, 1.1% active; note: potency is the fitted concentration of half-maximal effect; 0% is about no effect
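Baseline compound fluorescence (AFC region, 405 nm ex/520 nm em) taken from the intercept of kinetic reads with 50 nM caspase-1 and 5 uM Ac-WEHD-AFC; normalized to an on-plate AFC standard curve; compounds titrated up to 57 uM.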
4-MU autofl: qHTS Assay for Spectroscopic Profiling in 4-MU Spectral Region | compound autofluorescence, 340/450 nm, 4-MU equivalents; active compounds read high | max dye-equivalent concentration, M | 59,000 tested, 11% active | AID 589, 2007; in the data active = max dye-equivalent concentration above about 10 nM; inconclusive = mostly about 1.1 nM to 9.6 nM
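Compounds in 100 mM Tris, pH 8.0, sat 15 min at room temperature before fluorescence was read at 340 nm excitation/450 nm emission; a per-plate six-point 4-MU standard curve converted signals to dye-equivalent concentration at each compound concentration.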
Active calls of the source: *; [ ] = another dose, or the depositor's remark. Unless noted, calls come from the whole dose curve; as a rule, active = well fitted curve in the direction sought with a large enough effect; inconclusive = small, poorly fitted or top-dose-only effect, or another doubt; inactive = no such curve, though single readings can be large; an effect the other way counts as inactive or inconclusive.

What do the screens show for `Cc1cccc(CNc2cc(-c3ccc(N(C)C)cc3)ncn2)c1`?
HADH2 inh: 1.7%; HSD17B inh: 12.6µM*; CRE Fsk mod: 23.0%; A350 fluor: 7.05e-08M*; AID923: -1.8%; 4-MU autofl: 7.09e-08M*

Results for Cc1ccc(Cl)cc1N1CCN(C(=O)c2cc3c(=O)n(C)c4ccccc4c3n2C)CC1 ?
HADH2 inh: 2.6%; HSD17B inh: 3.1%; CRE Fsk mod: inconclusive; AID923: -0.5%

What do the screens show for `Cc1ccc(S(=O)(=O)N(C)Cc2cc3ccccc3[nH]c2=O)cc1`?
HADH2 inh: inconclusive; HSD17B inh: 5.8%; CRE Fsk mod: 3.5%; A350 fluor: 1.18e-08M*; AID923: 0.7%; 4-MU autofl: inconclusive

What do the screens show for `O=C(Nc1ccccc1N1CCCC1)c1ccco1`?
HADH2 inh: -10.7%; HSD17B inh: 1.0%; CRE Fsk mod: -2.8%; A350 fluor: inactive; AID923: 0.8%; 4-MU autofl: inactive

How did Cc1ccc(S(=O)(=O)OCC2CN3C(CCC(C)C3c3ccc(Br)cc3)C(=O)O2)cc1 (centres undefined) do in these assays?
HADH2 inh: 9.2%[11.4 µM]; HSD17B inh: 2.0%[11.4 µM]; AID923: 0.1%[11.5 µM]

What do the screens show for `COc1ccccc1NC(=O)Nc1nc(-c2cccnc2)nc2ccccc12`?
HADH2 inh: 8.4%; HSD17B inh: 3.7%; CRE Fsk mod: -2.7%; A350 fluor: inactive; AID923: 0.1%; 4-MU autofl: inactive

How did O=C1CC(c2ccccc2)Cc2nc(NCc3ccco3)ncc21 (centres undefined) do in these assays?
HADH2 inh: 31.6µM*; HSD17B inh: 25.1µM*; CRE Fsk mod: inconclusive; A350 fluor: 1.98e-07M*; AID923: -1.3%; 4-MU autofl: 1.87e-07M*

How did CCOCC(=O)Nc1c(C(=O)Nc2ccccc2OC)oc2ccccc12 do in these assays?
HADH2 inh: 7.94µM*; HSD17B inh: 12.6µM*; CRE Fsk mod: 12.5%; A350 fluor: 7.75e-07M*; AID923: 0.3%; 4-MU autofl: 8.46e-07M*

Results for CC1(C)Cc2c(C#N)c(SCCC#N)nc(N3CCOCC3)c2CS1 ?
A350 fluor: inconclusive; 4-MU autofl: inactive

Results for O=C(O)CC[C@@H](C(=O)O)N1C(=O)[C@@H]2[C@@H]3CC[C@H](C3)[C@@H]2C1=O ?
HADH2 inh: -4.4%[11.4 µM]; HSD17B inh: 10.6%[11.4 µM]; CRE Fsk mod: 5.7%[7.6 µM]; A350 fluor: inactive; AID923: -1.5%[11.5 µM]; 4-MU autofl: inactive

What do the screens show for `CCOC(=O)c1sc2nc(N3CCOCC3)c3c(c2c1N)CC(C)(C)N(C)C3`?
HADH2 inh: 25.6%; HSD17B inh: 25.1µM*; CRE Fsk mod: 10.6%; AID923: 13.3%

What do the screens show for `COc1ccc2ccccc2c1C1CC(=O)N2CN(C)CSC2=C1C#N` (centres undefined)?
HADH2 inh: inconclusive; HSD17B inh: 12.6µM*; CRE Fsk mod: inconclusive; A350 fluor: inconclusive; AID923: 0.3%; 4-MU autofl: inconclusive

What do the screens show for `CC(=O)c1cc2c(cc1NC(=O)CSc1nc3ccccc3o1)OCO2`?
HADH2 inh: 32.9%; HSD17B inh: 20µM*; CRE Fsk mod: 9.6%; A350 fluor: 7.73e-07M*; AID923: -2.0%; 4-MU autofl: 5.36e-07M*

How did CNc1ccccc1 do in these assays?
HADH2 inh: -4.6%; HSD17B inh: 5.5%; CRE Fsk mod: -4.7%; AID923: -2.9%

What do the screens show for `C=C1C(=O)O[C@H]2C[C@@]3(C)CCCC(=C)[C@@H]3C[C@H]12`?
HADH2 inh: -2.6%; CRE Fsk mod: inconclusive; A350 fluor: inactive; 4-MU autofl: inactive

What do the screens show for `COc1cc(/C=C/C(=O)CC(=O)/C=C/c2ccc(O)c(OC)c2)ccc1O`?
HADH2 inh: 3.98µM*; HSD17B inh: inconclusive; CRE Fsk mod: inconclusive; A350 fluor: inactive; AID923: 18.1%; 4-MU autofl: inactive

What do the screens show for `CCOC(=O)c1c(-c2ccsc2)csc1N`?
HADH2 inh: 3.16µM*; HSD17B inh: inconclusive; CRE Fsk mod: 0.5%; A350 fluor: 1.51e-08M*; AID923: 6.2%; 4-MU autofl: 1.58e-08M*

What do the screens show for `COc1ccccc1/C=N/n1cnnc1`?
HADH2 inh: inconclusive; HSD17B inh: inconclusive; CRE Fsk mod: 9.1%; AID923: -1.4%

Results for COc1ccc2c(C)cc(=O)oc2c1C ?
HADH2 inh: 25.1µM*; HSD17B inh: 25.1µM*; CRE Fsk mod: inconclusive; AID923: -0.3%

How did CCOC(=O)C1CCCN(c2ccc(NC(=O)c3snc4c(=O)[nH]cnc34)cc2)C1 (centres undefined) do in these assays?
HADH2 inh: 5.7%; HSD17B inh: -11.1%; CRE Fsk mod: 3.2%; A350 fluor: inactive; AID923: 2.2%; 4-MU autofl: inactive

What do the screens show for `CN1CCN(c2ncc3ncc(=O)n(CCc4ccccc4)c3n2)CC1`?
HADH2 inh: -4.7%; HSD17B inh: inconclusive; CRE Fsk mod: inconclusive; A350 fluor: 2.34e-08M*; AID923: 9.9%; 4-MU autofl: 1.87e-08M*

How did O=C1c2ccccc2C(=O)N1C1(C(=O)NC2(C(=O)O)CCCC2)CCCC1 do in these assays?
HADH2 inh: 5.3%[11.4 µM]; HSD17B inh: 0.1%[11.4 µM]; CRE Fsk mod: 6.5%[7.6 µM]; A350 fluor: inactive; AID923: -6.0%[11.5 µM]; 4-MU autofl: inactive

What do the screens show for `O=C1CCCc2c1cc(C(=O)Nc1ccc(Br)cn1)c(=O)n2-c1ccccc1`?
HADH2 inh: 30.3%; HSD17B inh: -8.8%; CRE Fsk mod: inconclusive; A350 fluor: 3.06e-08M*; AID923: 3.7%; 4-MU autofl: 2.13e-08M*

How did Cc1noc(C)c1-c1nc(NC2CC2)c2ccccc2n1 do in these assays?
HADH2 inh: 1.0%; HSD17B inh: -3.0%; CRE Fsk mod: inconclusive; A350 fluor: inactive; AID923: 3.7%; 4-MU autofl: inactive

How did Cc1cc2ccccc2n1CCNC(=O)c1ccccc1 do in these assays?
HADH2 inh: -1.3%; HSD17B inh: -21.3%; CRE Fsk mod: -10.8%; A350 fluor: inactive; AID923: 8.0%; 4-MU autofl: inactive

Results for COC(=O)c1ccc(C(=O)OC)c(NC(=O)c2oc(C)nc2C)c1 ?
HADH2 inh: -17.0%; HSD17B inh: -2.4%; CRE Fsk mod: inconclusive; A350 fluor: inconclusive; AID923: 1.3%; 4-MU autofl: 2.2e-08M*

How did O=Cc1ccsc1B(O)O do in these assays?
HADH2 inh: 2.0%; HSD17B inh: 0.3%; AID923: 1.5%
